About 83,000 compounds went through this panel and 20% of them were active in at least one assay; those are over-represented in the sample as a whole.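 Step 1: grow cells in 96-well plates. Step 2: add test compound at a single concentration. Step 3: incubate 48 h. Step 4: record percent growth.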 Activity calls are given as the source filed them. Rule for the calls: active = growth percent below 10; inactive = the rest.

From PubChem BioAssay (NCI) come the findings set out here.

For the assay, the system named is DU-145 prostate. As to the kind of experiment: NCI-60 one-dose screen, 48 h (100 = growth as untreated, 0 = no growth, -100 = all killed). As to conditions: 10 µM.
`CCOC(=O)c1sc2ncnc(Nc3ccc4c(cnn4C(=O)Nc4ccccc4)c3)c2c1C`: the growth was 64.6% (inactive).

With `CCOC(=O)c1cc(C(=O)c2ccc(Cl)cc2)n2ccc(-c3cc[n+](CC(=O)c4ccc(OC)cc4)cc3)cc12`, the growth is 30.3% (inactive).

Take `CC(CN(C)C)Oc1ccc(OC(C)CN(C)C)c2c1C(=O)c1ccccc1C2=O` (stereo not given): the growth was 46.1% (inactive).

As to `N#Cc1c(-c2ccc(Cl)cc2)n(O)c2ccccc12`, the growth was 25.4% (inactive). Next, `C=CCN(CC=C)C(=O)[C@H](CC)[C@@H]1CC[C@@H](C)[C@@H]([C@H](C)[C@@H](O)[C@@H](C)C(=O)[C@H](CC)C2O[C@]3(C=CC(=O)[C@]4(CC[C@@](C)([C@H]5CC[C@](O)(CC)[C@H](C)O5)O4)O3)[C@H](C)C[C@@H]2C)O1` (stereo not given in full): 74.8% (inactive). Consider `COc1cc(C2C(C#N)=C(N)Oc3cc(O)ccc32)cc(OC)c1OC` (stereo not given), for which the growth was 11.1% (inactive). Next, `O=C(CI)OCC(COC(=O)CI)OC(=O)CI`: 59.5% (inactive).

Turning to `Cc1ccc(C(=O)C2C(=O)C3CCC2C3)cc1` (stereo not given), the growth was 121% (inactive). The result for `CCc1ccc(C2=NN(c3ccc(S(C)(=O)=O)cc3)C(=O)CC2)cc1` reads 21.3% (inactive); that for `CC(C)(C)c1ccc(S(=O)(=O)Oc2ccc(NC(=O)C3CCCCC3)cc2)cc1`, 59.2% (inactive). As for `N#CC1=CC2CN(Cc3ccccc3)C1C1C(=O)N(c3ccccc3)C(=O)C21` (stereo not given), the growth is 105% (inactive). For `CN(C)CCCOc1ccccc1NC1=C(Cl)C(=O)C(Nc2ccccc2OCCCN(C)C)=C(Cl)C1=O`, the growth is -97.2% (active). Next, `CCOC(=O)c1cc(C(=O)c2cc(OC)c(OC)c(OC)c2)n2c1ccc1c3cccnc3ccc12`: 89.3% (inactive).

Regarding `COc1cc2cc(Oc3ccc(NC(=O)c4ccccc4)cc3)c(C)nc2cc1OC`, the growth was 100% (inactive). On to `COC(=O)c1cc2oc(/C=C3/SC(=S)N(N)C3=O)cc2n1Cc1ccccc1`, for which the growth is 32.7% (inactive).

`CC[C@@H](C(=O)[C@@H](C)[C@@H](O)[C@H](C)[C@@H]1O[C@@H]([C@@H](CC)C(=O)N(CC)CC)CC[C@@H]1C)C1O[C@]2(C=CC(=O)[C@]3(CC[C@@](C)([C@H]4CC[C@](O)(CC)[C@H](C)O4)O3)O2)[C@H](C)C[C@@H]1C` (stereo not given in full): the growth is 68.5% (inactive). With `Cc1ccc(N=Nc2ccccc2)cc1`, the growth was 111% (inactive).

Regarding `COc1cc(-c2nn(-c3cccc(NC(=O)CCNc4ccc(N5CCOCC5)cc4)c3)cc2-c2ccncc2)ccc1Cl`, the growth was 29.2% (inactive).

Regarding `O=c1oc2c(cc1-c1ccc(F)cc1)C(O)Oc1ccccc1-2` (stereo not given), the growth was 98.1% (inactive). The result for `CCOC(=O)c1cc(C(=O)c2cc(OC)c(OC)c(OC)c2)n2ccc(-c3cc[n+](CC(=O)c4cc(OC)c(OC)c(OC)c4)cc3)cc12` reads 44.8% (inactive); that for `CC(CN(C)C)Oc1ccccc1NC1=C(Cl)C(=O)C(Nc2ccccc2OC(C)CN(C)C)=C(Cl)C1=O` (stereo not given), -99.3% (active); that for `O=C(CCCSc1nc(-c2ccc(Cl)cc2)cc(-c2ccc(Cl)cc2)n1)NO`, 15.1% (inactive). The result for `CC[C@@H]1NC(=O)[C@H]([C@H](O)[C@H](C)C/C=C/c2ccc(CN3C(=O)CCCC3=O)cc2)N(C)C(=O)[C@H](C(C)C)N(C)C(=O)[C@H](CC(C)C)N(C)C(=O)[C@H](CC(C)C)N(C)C(=O)[C@@H](C)NC(=O)[C@H](C)NC(=O)[C@H](CC(C)C)N(C)C(=O)[C@H](C(C)C)NC(=O)[C@H](CC(C)C)N(C)C(=O)CN(C)C1=O` reads 64.1% (inactive); that for `CCNc1nc(C(F)(F)F)nc2c1sc(=S)n2-c1ccccc1`, 101% (inactive). The result for `COc1cc2c3c(n(C4CCN(C)CC4)c(=O)c2cc1OC)-c1cc2c(cc1C3=O)OCO2` reads 78.4% (inactive). With `Cc1cc(C)nc(NS(=O)(=O)c2ccc(Nc3nc4nc(NCc5ccccc5)nc(-c5ccc(O)cc5)c4c(=O)[nH]3)cc2)n1`, the growth is 33% (inactive). Next, `Oc1ccc(/C=N/N=C2c3ccccc3-c3ccccc32)c(O)c1`: 90% (inactive); `CN1CCN(CC(=O)Nc2cccc(-n3cc(-c4ccncc4)c(-c4ccc(Cl)c(O)c4)n3)c2)CC1`: 19.4% (inactive); `CNS(=O)(=O)Oc1ccc(-c2ccc3occc3c2)cc1`: 109% (inactive). Next, `Cc1n[nH]c(C)c1N=Nc1cccc2c1C(=O)c1ccccc1C2=O`: 101% (inactive); `Clc1ccc(C2=NN=C3C(Cc4ccccc4)=Nc4ccccc4N3C2)cc1`: 70.1% (inactive). The result for `CCOC(=O)N/N=C/c1ccc(OC)c(OC)c1` reads 118% (inactive); that for `COc1cc(-c2nn(-c3cccc(NC(=O)NCCNC(=O)c4ccccc4)c3)cc2-c2ccncc2)ccc1Cl`, 23% (inactive). On to `CCOC(=O)c1cc(C(=O)c2cc(OC)c(OC)c(OC)c2)n2ncc3ccccc3c12`, for which the growth is 83.6% (inactive). Consider `NC1=CC(=O)C(=O)c2cccnc21`, for which the growth is 28.3% (inactive). `COc1ccc(Cl)cc1Nc1nc(C(F)(F)F)ccc1C(=O)N/N=C/c1cc(OC)c(OC)c(OC)c1`: the growth is 38.4% (inactive).

`COc1ccc(C(c2ccc(OCCN(C)C)cc2)c2cc3ccccc3c3ccccc23)cc1` (stereo not given): the growth is 34.2% (inactive).

With `COc1cc(C(=O)/C=C/c2c[nH]c3ccccc23)cc(OC)c1OC`, the growth was 5.54% (active). Next, `CC(C)(C)OC(=O)CC(S(=O)(=O)c1ccccc1)S(=O)(=O)c1ccccc1`: 94.2% (inactive); `CC(C)(C)OC(=O)CN1CCc2c(sc3ncnc(N/N=C/c4cccc5ccccc45)c23)C1`: 66.4% (inactive).
